Test results: ChEMBL document CHEMBL4513216, “Probing the Open Global Health Chemical Diversity Library for Multistage-Active Starting Points for Next-Generation Antimalarials” (ACS Infect Dis, 2020)
Out of some 69,000 compounds screened, about 8,600 (12%) showed an effect of 50% or more. The sample holds strong results, similar compounds and a random draw of the others, so the mix is not that of the screen.

Tested on: Plasmodium berghei
Experiment: Screen against P. berghei liver stage (PbLuc), transformed with Luciferase, at 10uM
Format: functional, HepG2
Details: tested at 10 uM

SMILES | INHIBITION
Cc1oc(-c2cccs2)nc1C(=O)N(C)C1(C#N)CCC1 | -11.6%
O=C1Nc2ccccc2NC12CCN(c1cccc(C(F)(F)F)n1)CC2 | 76%
Nc1cc(-c2nccnc2N2CCCC2)c2cc[nH]c2n1 | 58.3%
Cc1cnn(C2CCCN(C(=O)c3ccc(Cn4ccnc4)cc3)C2)c1 (stereo unspecified) | 16.9%
COCCCN1C(=O)CC[C@H]2CN(Cc3ccc4nonc4c3)CC[C@H]21 | 53.4%
CC(C)N1CCO[C@@H]2CN(C(=O)NCc3ccccc3)CC[C@@H]2C1 | 32.1%
O=C(c1cscn1)N1CCC2(CCN(Cc3nccs3)CC2)CC1 | 35.7%
CC(NC(=O)Cn1ccc(=O)n(C)c1=O)c1cc(F)ccc1F (stereo unspecified) | -35.7%
COc1ccnc(N2CCCN(c3nc(C4CC4)ns3)CC2)n1 | 77.6%
Cn1ccnc1CN1CCCN(C(=O)COC2CCCC2)CC1 | -11.4%
CCOc1cc(C)nc(N2CCN(C(=O)c3cc(C)on3)CC2)n1 | 19.4%
CCn1cc(-c2nn3c(C(F)(F)F)nnc3s2)cn1 | -11.4%
CN1CC[C@H]2[C@H](C[C@@H](CN3CCCC3)N2c2nccs2)C1 | 34.5%
Cc1csc(C(=O)N2CCCC(c3[nH]ncc3S(C)(=O)=O)C2)c1 (stereo unspecified) | 27.8%
Cc1cc(-c2cnc(N3CCOCC3)nc2-c2ccc(C)s2)on1 | 53%
c1ccc(NCc2cn3c(n2)CN(Cc2cccs2)CC3)nc1 | 26.5%
CC(C)CNC(=O)CN1C=Nc2ccccc2S1(=O)=O | 56.1%
Cc1nnc(C2Cc3ccccc3CN2Cc2nc(C3CC3)no2)o1 (stereo unspecified) | 23.7%
Cc1n[nH]cc1CNCc1cccc(OCC(F)(F)F)c1 | 66.3%
CCn1cc(NC(=O)NCCc2ccc3c(c2)OCCO3)cn1 | -27.8%
COc1ccc(Cl)cc1CS(=O)(=O)Cc1nc(C)no1 | 60.4%
FC1(F)CCN(c2ccccc2)CC12CCN(c1ncccn1)C2 (stereo unspecified) | -15.3%
O=C([C@H]1C[C@H]2OCC[C@H]2N(CC2CC2)C1)N1CCCC1 | 82.2%

SMILES | INHIBITION
COCCn1ccc2c(cnc3nc(SC)nn32)c1=O | 38.4%
N#Cc1c(Cl)nsc1NCC1(c2ccccc2)CCC1 | 84%
CC(C)n1cnnc1CN(C)C(=O)CCn1cnc2ccccc2c1=O | -17.6%
CN(Cc1ccc(-n2cccn2)cc1)CC1CCCN1c1cccnn1 (stereo unspecified) | 9.64%
Cc1ccc(NCc2cnc3n2CCN(c2ncccn2)CC3)nn1 | 35.2%
Cc1ccc2c(cnn2CCC(=O)NCc2csc(C)n2)c1 | 23.6%
CCC12CN3CC(CC)(CN(C1)C3c1[nH]c(=O)[nH]c(=O)c1C)C2=O (stereo unspecified) | 11.1%
CN1CCN(C(=O)c2cc3c(s2)CCN3C(=O)C2CC2)CC1 | -29.8%
CN(CCc1ccncc1)CC1CCCN1c1cccnn1 (stereo unspecified) | -69.3%
O=C(C1CCCCC1)N1CCC2(CCCN2CC2CC2)CC1 | 50.7%
OCCC1(NCc2ccc(-n3cccn3)cc2)CCOCC1 | 12%
CCN(CC)Cc1nnc2sc(C(C)Oc3ccccc3)nn12 (stereo unspecified) | -2.93%
O=C(NCCC1CCCCO1)c1cc(COc2ccccc2F)[nH]n1 (stereo unspecified) | 25.4%
O=C(c1ccc[nH]1)N1Cc2nccn2CC(Cn2ncccc2=O)C1 (stereo unspecified) | -87.3%
NC(=O)CCC1CCCN(c2ccc3c(Cl)ccnc3c2F)C1 (stereo unspecified) | 38%
Cn1ccnc1CN1C(=O)CO[C@H]2CN(CCCc3ccccc3)C[C@H]21 | 27.5%
CN(C)Cc1ccnc(C2CCCN2Cc2cc3ccccc3s2)n1 (stereo unspecified) | 19.6%
FC(F)(F)CN1CCC(CNc2nc3ccccc3o2)C1 (stereo unspecified) | 24.8%
CC(=O)N1CCCN(C(C(=O)O)c2ccc(C)cc2C)CC1 (stereo unspecified) | 41.3%
Fc1cccc(-c2nnn3c2COC(CNCc2ccsc2)C3)c1 (stereo unspecified) | 52%
Cc1ccnc(N2CCC(C(N)=O)CC2)n1 | 63.4%
COc1cccc(COCC(=O)N2CCN(S(C)(=O)=O)CC2)c1 | 28.74%
CCCN1CCN(Cc2cn(CCC(N)=O)c3ccccc23)CC1 | 39.8%

SMILES | INHIBITION
Cn1cc(C(=O)NCc2cn3c(n2)CN(Cc2ccncc2)CC3)cn1 | -4.88%
CCn1cc(CN2CCN(CC(O)c3ccc(C)cc3C)CC2)cn1 (stereo unspecified) | 5.11%
COC(=O)N1CCC(Nc2ccc(Cl)c(C#N)n2)CC1 | 8.12%
O=C(Cc1cccs1)Nc1cnn(C2CCOC2)c1 (stereo unspecified) | 5.91%
Cc1noc2ncc(C(=O)N3CCCC3c3ccsc3)cc12 (stereo unspecified) | -7.35%
NCC1CCC(C(NC(=O)c2cccc(F)c2)c2ccccn2)CC1 (stereo unspecified) | 14.4%
CN(C)C(=O)C1CCCN1CCCNC(=O)c1cccc2[nH]ncc12 (stereo unspecified) | 23.2%
Cc1sc(-c2ccco2)nc1C(=O)N1CCCC1Cn1cccn1 (stereo unspecified) | 34.7%
O=C(NCCn1ccnc1)N1CCCN(Cc2cccs2)CC1 | -39.7%
CCOCCC1(C(=O)N2CCCC(c3ncc[nH]3)C2)CCCC1 (stereo unspecified) | 72%
CN1CCCC[C@@H]2[C@H]1[C@@H](c1ccccc1)CCN2C(=O)c1ccncc1 | -4.51%
OC(CNCCc1nnc2ccccn12)c1ccc(F)c(F)c1 (stereo unspecified) | -55.3%
CC(C)CCC(C)NC(=O)CN1C=Nc2ccccc2S1(=O)=O (stereo unspecified) | 12.7%
CNC(=O)CN1CCOCC2(CCCN(Cc3ccsc3)C2)C1 (stereo unspecified) | -17.1%
Clc1ccc(C2NCCc3cc4c(cc32)OCCO4)cc1 (stereo unspecified) | 45.6%
CN(C)CCC1CCN(Cc2ccn(C)c(=O)c2)CC1 | -8.11%
CC(CNC(=O)NCc1ccco1)N1CCc2sccc2C1 (stereo unspecified) | -12.5%
CS(=O)(=O)NC[C@H]1Cn2c(-c3ccc(F)cc3)cnc2CO1 | 51.7%
CSc1ncccc1C(=O)N1C[C@@H]2CC[C@H]1CN(C(C)=O)C2 | -31.1%
COc1cccc(-n2cc(-c3ccnc(NC(CO)C(C)C)n3)cn2)c1 (stereo unspecified) | -40.6%
CN(C)CCN1CC[C@@H]2O[C@@H](COCC(=O)N3CCCC3)CC[C@@H]21 | 29%
CCOCCCC(=O)NCc1ccc(N2CCCCC2)cc1 | 42.7%
c1cncc(N2CCCn3nnc(CN4CCOCC4)c3C2)c1 | 7.67%

SMILES | INHIBITION
COc1ccc(Oc2ncccc2NC(=O)N2CCOC(C)C2)cc1 (stereo unspecified) | 44.3%
CCc1ccc(C2CCCCCN2C(=O)CNC(=O)NC2CC2)o1 (stereo unspecified) | 68%
CN1CC(=O)N(c2ccsc2)CC12CCN(C(=O)Nc1ccccc1)C2 (stereo unspecified) | 1.94%
CC(C)C(CNCc1cccc2c1OCO2)N1CCOCC1 (stereo unspecified) | 24.8%
CS(=O)(=O)Nc1ccc(CNC(=O)CN2CCc3ccccc32)cc1 | 16.6%
CN(C)S(=O)(=O)CCCN1CCc2c(ncn2C2CC2)C1 | 33.7%
Cc1ccc(OCC(C)NC(=O)CN(C)c2ccc(C#N)cn2)cc1 (stereo unspecified) | 8.38%
CC(C)Oc1ccccc1C1CC(=O)Nc2c1cnn2C (stereo unspecified) | -31.6%
O=C(NC1CCN(c2cccc(C(F)(F)F)n2)CC1)C1CC1 | 29%
O=C([C@@H]1COC[C@H]2CN(c3ccncn3)C[C@H]21)N1CCCCO1 | -11.6%
Cc1cc(N2CCCC2c2cnccn2)ncn1 (stereo unspecified) | 11.4%
COC(=O)CN1CC2(CCNCC2)COc2ccccc2S1(=O)=O | 27.6%
CC(NCC(=O)N1CCc2sccc2C1)c1ccccc1F (stereo unspecified) | 14.9%
Cc1csc(C(=O)N2CC[C@H](Oc3cccnc3C)[C@@H](O)CC2)c1 | 57.5%
Cc1cc(C(=O)N2CCc3ncc(CN4CCOCC4)n3CC2)no1 | 35.8%
Cc1cc(C(=O)N[C@H]2Cc3ccccc3[C@@H]2N)c(=O)[nH]c1C | 21.5%
COc1ccc(N2CCCC3(C2)CN(c2cccnc2)CCO3)cc1 (stereo unspecified) | 8.85%
COc1ccc(OC)c(NC(=O)CSc2ccc3nncn3n2)c1 | 7.25%
CCCc1nnc2sc(C3CCN(CCOC)CC3)nn12 | 31.2%
COc1ccc(-c2nc(C#N)c(N(C)C)o2)cc1S(=O)(=O)N1CCCC1 | -35.5%
O=C(c1ccncc1F)N1Cc2nc(COCC3CC3)oc2C1 | 55.7%
COCCN1CCO[C@@H]2CN(Cc3sccc3C)C[C@@H]2C1 | 24.6%
CS(=O)(=O)CCC(=O)Nc1ccsc1 | -120%

SMILES | INHIBITION
CCOc1ccccc1C(=O)NCCC(O)c1ccoc1 (stereo unspecified) | 85.5%
NC1CCC(n2cc(C(=O)NC3CCc4ccccc4C3)nn2)CC1 (stereo unspecified) | 25.5%
COc1cccc2c1OCC(Cc1cnc(N)c(C)c1)C2 (stereo unspecified) | 14.5%
Cc1nc(C2CCCN2C(=O)CCc2ccccc2)ncc1C(N)=O (stereo unspecified) | 18.3%
Cc1ncccc1NC(=O)[C@@H]1C[C@@H]2CCN(Cc3cccs3)C[C@H]2O1 | 8.93%
O=C(NCC1CC1)[C@@H]1CC[C@@H]2[C@@H](CCN2Cc2ccc(F)c(F)c2)O1 | 32.2%
c1cncc(OC[C@@]23CCC[C@@H]2CN(CC2CCOCC2)C3)c1 | 47.4%
CCS(=O)(=O)N1CC[C@@H]2[C@H]1CCC(=O)N2CCOC | 24.9%
c1cnc(N2CCC3(CCN(CC4CCOC4)C3)CC2)nc1 (stereo unspecified) | 34.7%
CC(C)NC(=O)CN(C)C(=O)c1c(Cl)c2ccccc2n1C | 15.8%
Fc1ccccc1CN1CCCN(c2ncnc3[nH]ccc23)CC1 | 26.9%
Cc1ncoc1C(=O)N1CCOC(CC2CCCCC2)C1 (stereo unspecified) | 24.7%
O=C(C1CCC1)N1CCC(c2ncc3c(n2)CCNC3)CC1 | -12.9%
Cc1ccccc1C(=O)N1CC[C@@H](N(C)C)[C@@H]1Cc1cnn(C)c1 | 34.6%
Cc1cc(C(=O)N2CCn3cc(CN4CCCC4)nc3C2)no1 | 13.6%
O=C(NCCc1ccn(-c2ccccc2)n1)N1CCSCC1 | 62.9%
O=C(c1cn(-c2ccccc2Cl)nn1)N1CCSCC1 | -28.8%
CCn1cc(Cl)c(C(=O)NCCCO)n1 | 20.1%
CN(C)Cc1nc2c(o1)CN(C(=O)NCc1cccc(F)c1)C2 | 13.7%
